The source of these data is PubChem BioAssay (NCI).

Among the test systems are NCI-H23 lung; NCI-H226 lung; NCI-H322M lung; HOP-62 NSCLC; NCI-H460 lung; HOP-92 NSCLC; NCI-H522 lung; A549/ATCC NSCLC; 786-0 renal; COLO 205 colon.
What all share (assay): NCI-60 one-dose screen, 48 h (100 = growth as untreated, 0 = no growth, -100 = all killed)
What all share (details): 10 µM unless noted

Values joined by “and” are separate entries in the source; they are usually repeats but may differ in a detail not shown here. Equal entries are not always repeated. About 83,000 compounds went through this panel and 20% of them were active in at least one assay; those are over-represented in the sample as a whole.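 Cell lines were cultured in 96-well plates, exposed to a single compound concentration, and assessed for percent growth 48 hours later.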 Active and inactive are the calls of the source. Rule for the calls: active = growth percent below 10; inactive = the rest.

Consider `COc1cc2c(c(OC)c1OC)-c1ccc(O)cc1[C@@H](NC(C)=O)CC2`, for which the growth is 37.7% (inactive) and 13.8% (inactive) in the test with NCI-H23 lung; 5.36% (active) and 46.3% (inactive) in the test with NCI-H226 lung; 42.7% (inactive) and 1.84% (active) in the test on NCI-H322M lung; 37.8% (inactive) and 21.6% (inactive) with HOP-62 NSCLC; 5.66% (active) and 0.839% (active) with NCI-H460 lung; 16.7% (inactive) with HOP-92 NSCLC. The growth is 17% (inactive) and -32.6% (active) in the test with NCI-H522 lung; 14.9% (inactive) in the test with A549/ATCC NSCLC; 29.2% (inactive) and 32.5% (inactive) in the test with 786-0 renal; -32.6% (active) and -83.8% (active) in the test with COLO 205 colon.
Take `CN(C)[C@@H]1C(=O)C(C(N)=O)=C(O)[C@@]2(O)C(=O)C3=C(O)c4c(O)ccc(Cl)c4[C@@](C)(O)[C@H]3C[C@@H]12`: the growth in the test on NCI-H23 lung is 99.6% (inactive) and 88.6% (inactive); in the test with NCI-H226 lung, 93.3% (inactive) and 95.3% (inactive); in the test on NCI-H322M lung it was 84.8% (inactive) and 105% (inactive); with HOP-62 NSCLC, 90.3% (inactive); with NCI-H460 lung it was 88.9% (inactive) and 101% (inactive); in the test with HOP-92 NSCLC, 75.7% (inactive) and 11.8% (inactive). The growth is 79.4% (inactive) and 32.7% (inactive) in the test with NCI-H522 lung; 97% (inactive) in the test on A549/ATCC NSCLC; 91.3% (inactive) and 71.2% (inactive) in the test with 786-0 renal; 92.8% (inactive) and 97.8% (inactive) in the test on COLO 205 colon.
`Cc1ccccc1-n1c(/C=C\c2ccccn2)nc2ccccc2c1=O`: the growth in the test on NCI-H23 lung was 55.5% (inactive); with NCI-H226 lung it was 97.8% (inactive); in the test with NCI-H322M lung, 44.9% (inactive); in the test on HOP-62 NSCLC, 107% (inactive); with NCI-H460 lung, 68% (inactive); with HOP-92 NSCLC, 41.2% (inactive). The growth with NCI-H522 lung was 54.8% (inactive); in the test on A549/ATCC NSCLC, 80.4% (inactive); in the test with 786-0 renal, -1.31% (active); with COLO 205 colon it was 94.2% (inactive).
For the compound `O=C(NC1=NCC[Se]1)c1ccccc1O`, the growth is 65.6% (inactive) in the test on NCI-H23 lung; 62.9% (inactive) in the test on NCI-H226 lung; 49.4% (inactive) with NCI-H322M lung; 39% (inactive) in the test with HOP-62 NSCLC; 16.2% (inactive) in the test with NCI-H460 lung; 63.5% (inactive) with HOP-92 NSCLC. Moreover, the growth with NCI-H522 lung was 60.9% (inactive); with A549/ATCC NSCLC, 56.8% (inactive); with 786-0 renal, 94.7% (inactive); with COLO 205 colon, 124% (inactive).
Take `CCCCCCCCCCCCCCCCCCn1cc[n+](C)c1`: the growth is -48.9% (active) and -44.3% (active) in the test with NCI-H23 lung; -54% (active) and -61.7% (active) with NCI-H226 lung; 5.3% (active) and 6.16% (active) in the test on NCI-H322M lung; -58.6% (active) and -74.1% (active) in the test on HOP-62 NSCLC; -62.9% (active) and -51.3% (active) in the test on NCI-H460 lung; -51.3% (active) and -66.2% (active) in the test on HOP-92 NSCLC. The growth was -74.9% (active) and -74.3% (active) with NCI-H522 lung; -15.2% (active) and -47.2% (active) in the test with A549/ATCC NSCLC; -74.9% (active) and -81.7% (active) in the test on 786-0 renal; 1.82% (active) and -47.3% (active) in the test on COLO 205 colon.
As to `C[C@]12CC[C@@H](OC(=O)N(CCCl)N=O)C[C@@H]1CC[C@@H]1[C@@H]2CC[C@]2(C)C(=O)CC[C@@H]12`, the growth in the test on NCI-H23 lung was 74.7% (inactive); in the test on NCI-H226 lung, 88% (inactive); in the test with NCI-H322M lung, 57.5% (inactive); with HOP-62 NSCLC, 38.6% (inactive); in the test on NCI-H460 lung it was -67.5% (active); in the test with HOP-92 NSCLC, -10.2% (active). Further, the growth is 51.1% (inactive) in the test with NCI-H522 lung, 10.3% (inactive) in the test with A549/ATCC NSCLC, 28.4% (inactive) in the test on 786-0 renal and -72.1% (active) in the test with COLO 205 colon.
Turning to `CC[C@H](C)[C@H](NC(=O)C12CC(NC)(C1)C2)C(=O)N(C)[C@H](C[C@@H](OC(C)=O)c1nc(C(=O)N[C@@H](Cc2ccccc2)C[C@H](C)C(=O)OC)cs1)C(C)C`, the growth in the test with NCI-H23 lung is 15.2% (inactive); in the test with NCI-H226 lung, 24.9% (inactive); in the test with NCI-H322M lung, 51.2% (inactive); in the test on HOP-62 NSCLC, 28.6% (inactive); in the test with NCI-H460 lung it was 15% (inactive); with HOP-92 NSCLC, 17.5% (inactive). In addition, the growth is -23.9% (active) in the test with NCI-H522 lung, 20% (inactive) in the test on A549/ATCC NSCLC, 24.7% (inactive) in the test on 786-0 renal and -19.6% (active) in the test with COLO 205 colon.
Consider `N#CC(N)c1ccccc1` (stereo not given), for which the growth in the test with NCI-H23 lung was 109% (inactive); in the test with NCI-H226 lung it was 100% (inactive); in the test on NCI-H322M lung, 113% (inactive); in the test with HOP-62 NSCLC it was 114% (inactive); with NCI-H460 lung, 102% (inactive); with HOP-92 NSCLC, 113% (inactive). Further, the growth was 109% (inactive) in the test on NCI-H522 lung, 109% (inactive) in the test with A549/ATCC NSCLC, 105% (inactive) in the test with 786-0 renal and 116% (inactive) in the test on COLO 205 colon.
Regarding `CC12CCC3C(CCC4CC(O)CCC43C)C1CCC2=O` (stereo not given), the growth with NCI-H23 lung is 98.4% (inactive); in the test with NCI-H226 lung, 98.1% (inactive); with NCI-H322M lung, 102% (inactive); in the test on HOP-62 NSCLC, 95.8% (inactive); with NCI-H460 lung, 100% (inactive); in the test on HOP-92 NSCLC it was 74.5% (inactive). For the same compound, the growth was 61.9% (inactive) with NCI-H522 lung, 94.2% (inactive) in the test with A549/ATCC NSCLC, 78.1% (inactive) in the test with 786-0 renal and 130% (inactive) with COLO 205 colon.
On to `CC1(C)C=Cc2c(ccc3c2[N+]([O-])=C2C3=C[C@@]34NC(=O)[C@]5(CCCN5C3=O)C[C@@H]4C2(C)C)O1`, for which the growth with NCI-H23 lung was 63.2% (inactive); in the test with NCI-H226 lung it was 84.5% (inactive); in the test with NCI-H322M lung it was 67.5% (inactive); in the test with HOP-62 NSCLC, 54.5% (inactive); with NCI-H460 lung, 26.9% (inactive); in the test with HOP-92 NSCLC it was 73.4% (inactive). In addition, the growth in the test with NCI-H522 lung is 25.6% (inactive); with A549/ATCC NSCLC, 54.7% (inactive); with 786-0 renal, 42.1% (inactive); with COLO 205 colon it was 35.2% (inactive).
On to `C[C@@]12CCCc3coc(c31)C(=O)c1cc3c(cc12)C(=O)C1=C(NCCS1(=O)=O)C3=O`, for which the growth with NCI-H23 lung is -36.4% (active); in the test with NCI-H226 lung, 7.87% (active); with NCI-H322M lung it was -6.28% (active); with HOP-62 NSCLC it was -9.65% (active); in the test on NCI-H460 lung it was 0.0882% (active); in the test with HOP-92 NSCLC it was -30.6% (active). The growth in the test with NCI-H522 lung is -55.6% (active); in the test with A549/ATCC NSCLC, -10.7% (active); in the test with 786-0 renal it was 6.38% (active); in the test with COLO 205 colon it was -78.1% (active).
